An excerpt weighted towards active compounds, which were near 2.5% of everything screened.
PRMT1 FP inh: PRMT1 methyltransferase inhibitors, primary screen, biochemical, fluorescence polarization | Protein arginine N-methyltransferase 1 (Homo sapiens), Q99873 | recombinant PRMT1, activity-based probe fluorescence polarization | inhibition, % at 2.79 µM | 370,000 tested, 1.3% active;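 active = inhibition above about 21% made by adding two undisclosed values, limit read from the data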
LEDGF integ inh: blockers of LEDGF/p75-dependent integrase strand transfer – biochemical, TR-FRET, high throughput, primary screen | TR-FRET IN-LEDGF/p75 DNA integration, Eu/Cy5 | inhibition, % at 3.7 µM | 370,000 tested, 0.64% active;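 active = inhibition above the screen-wide mean plus 3 SD, cut at about 13% in these data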;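 note: signal is the Cy5 over europium emission ratio at 671 and 618 nm; 0% = plate median of compound wells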
MBD2 inh: inhibitors of MBD2 binding to methylated DNA, primary screen, biochemical, TR-FRET, DNA-binding domain, human; Methyl-CpG-binding domain protein 2 (Homo sapiens), Q9UBB5; MBD2 binding to methylated oligonucleotide; inhibition, % at 4.4 µM; 370,000 tested, 0.31% active; AID 686964, 2013; in the data active = inhibition above about 13%
UHRF1 binding: UHRF1 methylated DNA binding inhibitors, primary screen, counter-screen for MBD2 inhibitor project, biochemical, TR-FRET, human UHRF1, single concentration; 370,000 tested, 0.75% active; E3 ubiquitin-protein ligase UHRF1 (Homo sapiens), Q96T88; UHRF1 binding to methylated oligo; inhibition, % at 4.4 µM; AID 687016, 2013; in the data active = inhibition above about 21%;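 note: UHRF1 SRA domain binding a hemimethylated CpG hairpin DNA probe; 0% = median of test compound wells and 100% = reference inhibitor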
Target sequence (Q96T88 whole entry, looked up, the tested form may be a part): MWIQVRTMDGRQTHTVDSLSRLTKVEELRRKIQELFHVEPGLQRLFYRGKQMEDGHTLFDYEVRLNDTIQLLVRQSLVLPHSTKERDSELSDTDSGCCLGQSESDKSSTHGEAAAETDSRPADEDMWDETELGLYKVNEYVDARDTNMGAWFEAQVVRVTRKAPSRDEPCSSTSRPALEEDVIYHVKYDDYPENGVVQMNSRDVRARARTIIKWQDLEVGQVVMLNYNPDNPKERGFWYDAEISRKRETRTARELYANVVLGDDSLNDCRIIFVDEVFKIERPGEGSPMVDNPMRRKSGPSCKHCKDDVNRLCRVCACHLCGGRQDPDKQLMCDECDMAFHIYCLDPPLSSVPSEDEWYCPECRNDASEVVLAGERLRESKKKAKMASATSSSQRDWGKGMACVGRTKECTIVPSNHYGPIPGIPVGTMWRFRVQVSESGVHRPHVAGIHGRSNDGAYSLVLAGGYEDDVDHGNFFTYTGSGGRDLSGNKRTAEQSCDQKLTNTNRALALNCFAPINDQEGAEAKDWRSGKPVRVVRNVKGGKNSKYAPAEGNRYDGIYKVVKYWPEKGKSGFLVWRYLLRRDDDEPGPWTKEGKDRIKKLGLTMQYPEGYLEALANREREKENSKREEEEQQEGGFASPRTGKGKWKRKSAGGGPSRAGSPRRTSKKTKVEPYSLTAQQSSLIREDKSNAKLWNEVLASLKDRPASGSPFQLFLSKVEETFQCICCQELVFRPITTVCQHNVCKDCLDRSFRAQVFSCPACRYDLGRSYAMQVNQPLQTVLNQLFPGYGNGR
PRMT1 inh conf: PRMT1 methyltransferase inhibitors, confirmation, biochemical, fluorescence polarization, triplicate | shares compounds with PRMT1 FP inh | recombinant His-PRMT1, activity-based probe fluorescence polarization | inhibition, % at 2.79 µM | 3,300 tested, 42% active | AID 687036, 2013;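 active = mean inhibition across replicates above the hit cutoff derived for the earlier primary screen, cut at about 22% in these data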
* = called active by the depositor.

How did Cc1ccc(-c2c3c(nc4sc(C(N)=O)c(N)c24)CCCC3)o1 do in these assays?
PRMT1 FP inh: 32*; LEDGF integ inh: 0; MBD2 inh: -5; UHRF1 binding: -4; PRMT1 inh conf: 3

Results for COc1ccc(C(=S)N2CCN(C)CC2)cc1 ?
PRMT1 FP inh: 30*; LEDGF integ inh: 2; MBD2 inh: 1; UHRF1 binding: 1; PRMT1 inh conf: 8

What do the screens show for `Cc1ccc2c(c1)N(CC(=O)Nc1ccccc1F)C(=O)CO2`?
PRMT1 FP inh: -1; LEDGF integ inh: -1; MBD2 inh: 3; UHRF1 binding: 2

What do the screens show for `O=[N+]([O-])c1ccccc1S(=O)(=O)N1CCN(Cc2cc3c(cc2O)OCO3)CC1`?
PRMT1 FP inh: 15; LEDGF integ inh: 1; MBD2 inh: 3; UHRF1 binding: 1

What do the screens show for `COc1cc(NC(=S)NN2CCN(C)CC2)cc(OC)c1OC`?
PRMT1 FP inh: -2; LEDGF integ inh: 1; MBD2 inh: 3; UHRF1 binding: -1

How did Cc1nnc2n(c1=O)N=C(c1ccc(Cl)cc1)CS2 do in these assays?
PRMT1 FP inh: 56*; LEDGF integ inh: -4; MBD2 inh: -1; UHRF1 binding: 2; PRMT1 inh conf: 57*

Results for COc1ccc(N2CSC3=C(C#N)C(c4cc(OC)c(OC)cc4OC)CC(=O)N3C2)c(OC)c1 (stereo not given) ?
PRMT1 FP inh: 39*; LEDGF integ inh: 5; MBD2 inh: -3; UHRF1 binding: -4; PRMT1 inh conf: 63*

What do the screens show for `NNc1cc([N+](=O)[O-])cc2c1C(=O)N(Cc1ccccc1)S2=O` (stereo not given)?
PRMT1 FP inh: 26*; LEDGF integ inh: -6; MBD2 inh: 0; UHRF1 binding: 4; PRMT1 inh conf: 3

Results for COc1cc(Br)cc(/C=N/NC(=O)Cc2ccccc2)c1O ?
PRMT1 FP inh: 1; LEDGF integ inh: -6; MBD2 inh: 3; UHRF1 binding: -3

How did CC(C)NC(=O)COc1ccc(OCc2ccccc2)cc1 do in these assays?
PRMT1 FP inh: 4; LEDGF integ inh: -2; MBD2 inh: 2; UHRF1 binding: -1

How did CN1CCN(CCCNC(=O)CCN2C(=O)COc3ccccc32)CC1 do in these assays?
PRMT1 FP inh: 2; LEDGF integ inh: -3; MBD2 inh: -2; UHRF1 binding: 8

What do the screens show for `CCN(CC)C(=O)CSc1nnc2nnc3cc(OC)ccc3n12`?
PRMT1 FP inh: 29*; LEDGF integ inh: 2; MBD2 inh: -4; UHRF1 binding: -7; PRMT1 inh conf: 26*

How did CCOC(=O)C1CSC2(CCC(c3ccccc3)CC2)N1 (stereo not given) do in these assays?
PRMT1 FP inh: 48*; LEDGF integ inh: 1; MBD2 inh: 1; UHRF1 binding: 5; PRMT1 inh conf: 28*

How did O=S1(=O)N[C@H](Cc2ccccc2)COc2cc(N3CCN(Cc4ccccc4F)CC3)ccc21 do in these assays?
PRMT1 FP inh: -6; LEDGF integ inh: 1; MBD2 inh: -6; UHRF1 binding: -2

How did Nc1nccc(N2CCCCC2)n1 do in these assays?
PRMT1 FP inh: -1; LEDGF integ inh: 0; MBD2 inh: -2; UHRF1 binding: 0

Results for COc1ccc(CCNC(=O)c2ccc(CN3CCC(Cc4ccccc4)CC3)cc2)cc1 ?
PRMT1 FP inh: 0; LEDGF integ inh: -3; MBD2 inh: 4; UHRF1 binding: 1

How did COC(=O)[C@]12C[C@H](CC(=O)N3CCSCC3)C(=O)N(Cc3cccc4ccccc34)C1=C[C@H](C1CCCC1)O[C@@H]2C do in these assays?
PRMT1 FP inh: -1; LEDGF integ inh: 1; MBD2 inh: -4; UHRF1 binding: 3

How did CCOC(=O)C1CCCN(S(=O)(=O)c2cc3c(cc2Cl)NC(=O)CO3)C1 (stereo not given) do in these assays?
PRMT1 FP inh: 34*; LEDGF integ inh: -2; MBD2 inh: 2; UHRF1 binding: 0; PRMT1 inh conf: 8

What do the screens show for `Oc1ccc(/C=N\Nc2cc(N3CCOCC3)nc(N3CCOCC3)n2)c(O)c1`?
PRMT1 FP inh: 3; LEDGF integ inh: 3; MBD2 inh: -9; UHRF1 binding: -3

Source: PubChem BioAssay (The Scripps Research Institute Molecular Screening Center)
